# Several values for one entry are separate records, joined by “and”; a condition that tells them apart may be missing. Equal values may be shown once. Records with an inconclusive call do not appear. Activity calls are given as the source filed them.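 The calls were made as follows, unless noted: active = efflux inhibition above 0.42, the validation set average plus 4 SD; inconclusive = no clear call, values can overlap the other calls; inactive = the rest.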
# Tests used:
# [1] = yeast TOR pathway RPL19A-GFP modulators, primary screen, cell-based, S. cerevisiae, multiplex flow cytometry (AID 1862; in the data active = percent of DMSO control GFP below about 86%;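 also: lower values mimic rapamycin by blocking the RPL19A rise seen in DMSO cells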); conditions: S. cerevisiae RPL19A-GFP strain, flow cytometry fluorescence, 3 h; at 10 µM; stronger effect = lower value
# [2] = modulators of MEP2-GFP levels in yeast, primary screen, S. cerevisiae, multiplex flow cytometry (AID 1867;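 active = GFP response, as percent of the DMSO control, above the screen-wide mean plus 3 SD, about 139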;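 also: median GFP channel fluorescence of barcode-gated MEP2-GFP cells measured by flow cytometry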); conditions: S. cerevisiae MEP2-GFP strain, 3 h, at 10 µM, stronger effect = higher value, 100% means same as DMSO wells
# [3] = modulators of CIT2-GFP expression in yeast, primary screen, S. cerevisiae, GFP fusion, multiplex flow cytometry (AID 1870;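 active = percent response above a set limit, the screen-wide mean plus 3 SD, cut at about 130% in these data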;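 also: barcoded CIT2-GFP strain pooled with four other GFP strains with rapamycin as positive control; median GFP fluorescence per well over plate mean of DMSO wells so 100% = DMSO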); conditions: 3 h, at 10 µM, stronger effect = higher value
# [4] = modulators of LAP4-GFP expression in yeast, primary screen, S. cerevisiae, multiplex flow cytometry (AID 1873;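 active = GFP signal, as percent of the solvent control, above the screen mean plus 3 SD, about 149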); conditions: 3 h, at 10 µM, stronger effect = higher value
# [5] = modulators of AGP1-GFP expression in yeast TOR pathway, primary screen, cell-based, multiplex flow cytometry, S. cerevisiae (AID 1887;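 active = GFP signal above the screen-wide mean plus 3 SD, that is over about 124.5% of the solvent control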;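 also: AGP1-GFP fusion strain of S. cerevisiae within a five-strain barcoded multiplex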); conditions: 3 h, at 10 µM, stronger effect = higher value
# [6] = inhibitors of CD8+ T cell-vesicle binding, pilot screen, LFA-1/ICAM-1 modulator project, MLPCN validation set, flow cytometry (AID 2523;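 active = response below a set limit, under 55% cells CD8-positive and vesicle-bound, and CD8 cells' 90th-percentile brightness under 279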;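 as to vesicle binding response: mean PE anti-B7-1 fluorescence of CD8+ cells relative to row control; 100% = QL9-loaded vesicles with DMSO vehicle in the same plate row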); conditions: 2C mouse CD8+ T cells, at 7 µM, stronger effect = lower value; double positive events: measured here: CD8+/vesicle+ event percentage
# [7] = biological target: Integrin beta-1 (Homo sapiens) + Integrin alpha-4 (Homo sapiens) (UniProt P13612+P05556); experiment: inhibition of HUTS-21 binding to VLA-4, pilot screen, VLA-4 allosteric modulator project, U937 cells, HUTS-21 mAb, flow cytometry, validation set (AID 2674;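 active = inhibition above 50%, about 3 SD of the validation set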;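 also: antibody binding induced by the VLA-4 ligand LDV present at three times its Kd; 0% = LDV ligand with antibody and no compound and 100% = antibody without LDV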); conditions: HUTS-21 LIBS mAb binding, at 6.7 µM, stronger effect = higher value, binding induced by LDV ligand
# [8] = superoxide lowering in aged yeast cells, pilot screen, validation compound set (AID 2706;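 active = superoxide response below 65% of plate, a cut near 3 SD across the whole screen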;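 also: yeast exposed to compound for one week at 30 degrees C before staining; 100% = mean of all compound wells on the same plate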); conditions: S. cerevisiae aging, superoxide DHE fluorescence; at 10 µM; stronger effect = lower value
# [9] = biological target: Beta-adrenergic receptor kinase 1 (Homo sapiens) (UniProt P25098); experiment: GRK2 binders displacing RNA aptamer, biochemical, validation, human GRK2, bead flow cytometry (AID 488806;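 active = aptamer binding inhibition above 30%, about 3 SD of noise from non-fluorescent compounds; inactive = inhibition at or below 30%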); conditions: bead-bound GRK2, FAM-aptamer displacement, at 10 µM, stronger effect = higher value
# [10] = biological target: Beta-2 adrenergic receptor (Homo sapiens) (UniProt P07550); experiment: beta2AR agonists driving receptor internalization, pilot screen, cell-based, FAP fluorogen, flow cytometry, validation set (AID 504459;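 active = percent response above 42, roughly 3 SD of non-fluorescent test compounds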;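 also: agonist-driven loss of surface beta2AR via internalization measured by FAP dye flow cytometry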); conditions: Am2.2-beta2AR cells, FAP surface receptor flow cytometry; at 10 µM; stronger effect = higher value
# [11] = biological target: AP-2 complex subunit beta (Homo sapiens) (UniProt P63010); experiment: inhibitors of arrestin peptide binding to AP2, pilot screen, biochemical, validation set, GST-AP2 beads, flow cytometry (AID 504541;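 active = inhibition above 54%, about 3 SD of non-fluorescent compounds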;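 also: AP2 carries R879A mutation and is captured from E. coli lysate; bead-bound FITC arrestin peptide fluorescence measuring arrestin peptide binding to AP2; 0% = DMSO wells and 100% = excess unlabeled arrestin peptide control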); conditions: FITC arrestin peptide, at 10 µM, stronger effect = higher value, AP2 beta2 appendage fragment, R879A mutant
# [12] = yeast V-ATPase proton transport modulators, S. cerevisiae, pHLuorin, HTS validation (AID 504600; in the data active = response above about 15%;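 also: plate controls were DMSO for no effect and reference compound for full effect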); conditions: S. cerevisiae pHLuorin cytosolic pH, at 10 µM, stronger effect = higher value
# [13] = test system: anti-desmoglein-3 scFv antibody binding to human DSG3; experiment: inhibitors of anti-DSG3 scFv binding to DSG3, pilot screen, biochemical, validation compound set, bead-based, flow cytometry (AID 588368;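 active = binding below the plate cutoff, the plate median minus 3 SD, with a reading above zero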;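 also: signal is the median channel fluorescence of bead-bound GFP antibody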); conditions: Protein G beads, DSG3-Fc, scFv-GFP binding, at 10 µM, stronger effect = lower value
# [14] = inhibitors of fungal efflux pumps CDR1, CDR2, MDR1, pilot screen, validation compound set, multiplex, phenotypic (AID 588506);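 also: Nile Red retained in cells so higher fluorescence means more efflux inhibition; 0 = negative control wells and 1 = enniatin B 25 µM full block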; conditions: S. cerevisiae pump-expressing triplex, Nile Red efflux flow cytometry; at 10 µM; stronger effect = higher value; the pumps come from Candida albicans
# [15] = biological target: ATP-binding cassette sub-family B member 6 (Homo sapiens) (UniProt Q9NP58); experiment: ABCB6 transporter inhibitors, pilot screen, K562-ABCB6 cells, flow cytometry, validation set (AID 588550;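 active = inhibition above the screen-wide mean plus 3 SD, about 51%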;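 also: 0% = DMSO wells and 100% = benzethonium chloride 70 µM positive control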); conditions: K562-ABCB6 porphyrin accumulation, 1 h, at 10 µM, stronger effect = higher value
# [16] = promoters of myeloid differentiation in arrested cells, primary screen, cell-based, GFP/MAC1 double positive, flow cytometry, validation set (AID 588685;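 active = differentiation response of at least 50%, scaled between solvent and reference control, from cells with both markers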;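 also: compound exposure lasts four days before antibody staining and flow analysis; 0% = DMSO wells and 100% = 5 µM fulvestrant positive control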); conditions: ER-HoxA9 marrow cells, stronger effect = higher value, normalized: vehicle 0, fulvestrant 100
# AP-2 complex subunit beta (Homo sapiens), sequence (P63010 whole entry, looked up, the tested form may be a part, one chain of several): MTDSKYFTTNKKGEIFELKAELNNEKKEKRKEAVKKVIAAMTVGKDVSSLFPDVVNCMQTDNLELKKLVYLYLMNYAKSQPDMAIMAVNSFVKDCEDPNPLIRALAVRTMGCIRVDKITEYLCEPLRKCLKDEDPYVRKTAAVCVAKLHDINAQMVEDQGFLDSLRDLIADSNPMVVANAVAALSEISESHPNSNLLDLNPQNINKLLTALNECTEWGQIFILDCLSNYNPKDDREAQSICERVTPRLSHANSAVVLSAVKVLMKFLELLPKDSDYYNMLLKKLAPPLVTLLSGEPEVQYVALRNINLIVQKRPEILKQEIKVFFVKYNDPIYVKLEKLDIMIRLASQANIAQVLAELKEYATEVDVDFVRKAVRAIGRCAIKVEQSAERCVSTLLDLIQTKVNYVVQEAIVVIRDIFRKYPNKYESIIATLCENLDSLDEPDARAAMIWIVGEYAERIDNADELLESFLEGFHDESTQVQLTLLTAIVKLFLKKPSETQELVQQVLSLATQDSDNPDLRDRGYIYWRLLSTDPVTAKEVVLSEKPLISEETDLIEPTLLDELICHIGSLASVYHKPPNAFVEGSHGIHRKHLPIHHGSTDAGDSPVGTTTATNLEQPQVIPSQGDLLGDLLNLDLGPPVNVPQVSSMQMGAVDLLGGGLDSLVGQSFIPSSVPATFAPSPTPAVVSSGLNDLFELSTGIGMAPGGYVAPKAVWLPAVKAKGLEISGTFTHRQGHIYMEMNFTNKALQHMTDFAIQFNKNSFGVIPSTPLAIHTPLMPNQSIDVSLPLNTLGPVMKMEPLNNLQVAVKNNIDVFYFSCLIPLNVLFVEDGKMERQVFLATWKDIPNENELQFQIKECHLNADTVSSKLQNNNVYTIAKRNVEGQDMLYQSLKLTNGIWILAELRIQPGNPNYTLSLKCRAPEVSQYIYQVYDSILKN
# ATP-binding cassette sub-family B member 6 (Homo sapiens), sequence (Q9NP58 whole entry, looked up): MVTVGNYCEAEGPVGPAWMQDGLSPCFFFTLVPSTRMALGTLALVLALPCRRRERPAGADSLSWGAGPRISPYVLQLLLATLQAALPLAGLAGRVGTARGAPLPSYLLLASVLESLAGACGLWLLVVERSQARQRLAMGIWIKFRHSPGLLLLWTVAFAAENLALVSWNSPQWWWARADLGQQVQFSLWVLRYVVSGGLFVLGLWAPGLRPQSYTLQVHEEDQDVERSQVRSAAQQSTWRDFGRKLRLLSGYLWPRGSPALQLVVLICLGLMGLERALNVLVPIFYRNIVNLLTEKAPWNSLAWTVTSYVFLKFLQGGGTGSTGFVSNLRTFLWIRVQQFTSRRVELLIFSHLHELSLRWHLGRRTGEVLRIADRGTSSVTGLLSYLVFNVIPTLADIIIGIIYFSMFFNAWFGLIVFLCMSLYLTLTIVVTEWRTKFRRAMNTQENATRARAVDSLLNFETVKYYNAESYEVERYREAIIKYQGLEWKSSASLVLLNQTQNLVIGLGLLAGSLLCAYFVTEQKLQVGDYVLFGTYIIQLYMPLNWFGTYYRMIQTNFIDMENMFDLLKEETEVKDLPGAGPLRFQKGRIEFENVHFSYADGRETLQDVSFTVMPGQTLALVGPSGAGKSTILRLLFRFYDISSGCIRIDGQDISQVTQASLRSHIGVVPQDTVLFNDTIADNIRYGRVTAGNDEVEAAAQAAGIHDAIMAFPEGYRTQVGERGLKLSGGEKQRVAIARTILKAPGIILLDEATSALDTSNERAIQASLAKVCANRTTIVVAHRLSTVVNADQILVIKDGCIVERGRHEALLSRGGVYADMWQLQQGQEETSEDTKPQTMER
# Beta-adrenergic receptor kinase 1 (Homo sapiens), sequence (P25098 whole entry, looked up): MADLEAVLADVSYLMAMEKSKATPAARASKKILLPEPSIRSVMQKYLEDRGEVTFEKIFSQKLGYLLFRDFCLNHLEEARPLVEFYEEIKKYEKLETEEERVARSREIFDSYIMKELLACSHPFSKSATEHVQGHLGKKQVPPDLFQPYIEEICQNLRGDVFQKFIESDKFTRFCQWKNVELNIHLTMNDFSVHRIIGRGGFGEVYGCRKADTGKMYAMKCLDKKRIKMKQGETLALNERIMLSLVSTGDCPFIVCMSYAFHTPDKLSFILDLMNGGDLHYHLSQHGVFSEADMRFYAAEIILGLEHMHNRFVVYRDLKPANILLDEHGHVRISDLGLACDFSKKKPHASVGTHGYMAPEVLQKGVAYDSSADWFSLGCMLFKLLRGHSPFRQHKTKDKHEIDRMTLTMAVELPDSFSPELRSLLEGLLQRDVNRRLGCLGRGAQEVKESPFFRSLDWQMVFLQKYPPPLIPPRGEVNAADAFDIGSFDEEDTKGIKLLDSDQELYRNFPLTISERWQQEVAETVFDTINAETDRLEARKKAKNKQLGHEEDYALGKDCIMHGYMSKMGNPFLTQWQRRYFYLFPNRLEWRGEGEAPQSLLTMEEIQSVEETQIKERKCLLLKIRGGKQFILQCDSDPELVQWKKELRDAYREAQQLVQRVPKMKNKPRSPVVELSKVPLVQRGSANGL
# Integrin beta-1 (Homo sapiens) + Integrin alpha-4 (Homo sapiens), sequence (P05556 whole entry, looked up): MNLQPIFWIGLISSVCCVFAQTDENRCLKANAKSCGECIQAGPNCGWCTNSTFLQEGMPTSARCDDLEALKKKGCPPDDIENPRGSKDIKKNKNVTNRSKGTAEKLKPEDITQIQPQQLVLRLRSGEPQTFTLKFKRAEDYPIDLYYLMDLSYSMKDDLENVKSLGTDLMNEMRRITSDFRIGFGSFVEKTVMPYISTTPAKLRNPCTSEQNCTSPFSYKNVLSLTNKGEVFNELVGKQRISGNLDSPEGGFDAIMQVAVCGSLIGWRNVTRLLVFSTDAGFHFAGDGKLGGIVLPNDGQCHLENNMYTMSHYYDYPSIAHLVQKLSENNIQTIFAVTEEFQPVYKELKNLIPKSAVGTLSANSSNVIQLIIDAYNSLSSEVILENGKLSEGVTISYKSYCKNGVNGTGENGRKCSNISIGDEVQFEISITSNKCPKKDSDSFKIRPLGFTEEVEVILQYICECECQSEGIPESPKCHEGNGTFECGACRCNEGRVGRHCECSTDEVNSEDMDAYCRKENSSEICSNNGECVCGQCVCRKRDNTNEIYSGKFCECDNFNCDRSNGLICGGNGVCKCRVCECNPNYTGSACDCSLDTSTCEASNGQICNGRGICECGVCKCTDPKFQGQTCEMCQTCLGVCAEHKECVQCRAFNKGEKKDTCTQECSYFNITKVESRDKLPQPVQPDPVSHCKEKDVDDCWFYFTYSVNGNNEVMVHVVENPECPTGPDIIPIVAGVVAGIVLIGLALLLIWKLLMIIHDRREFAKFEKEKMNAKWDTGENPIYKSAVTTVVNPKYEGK
# Integrin beta-1 (Homo sapiens) + Integrin alpha-4 (Homo sapiens), sequence (P13612 whole entry, looked up): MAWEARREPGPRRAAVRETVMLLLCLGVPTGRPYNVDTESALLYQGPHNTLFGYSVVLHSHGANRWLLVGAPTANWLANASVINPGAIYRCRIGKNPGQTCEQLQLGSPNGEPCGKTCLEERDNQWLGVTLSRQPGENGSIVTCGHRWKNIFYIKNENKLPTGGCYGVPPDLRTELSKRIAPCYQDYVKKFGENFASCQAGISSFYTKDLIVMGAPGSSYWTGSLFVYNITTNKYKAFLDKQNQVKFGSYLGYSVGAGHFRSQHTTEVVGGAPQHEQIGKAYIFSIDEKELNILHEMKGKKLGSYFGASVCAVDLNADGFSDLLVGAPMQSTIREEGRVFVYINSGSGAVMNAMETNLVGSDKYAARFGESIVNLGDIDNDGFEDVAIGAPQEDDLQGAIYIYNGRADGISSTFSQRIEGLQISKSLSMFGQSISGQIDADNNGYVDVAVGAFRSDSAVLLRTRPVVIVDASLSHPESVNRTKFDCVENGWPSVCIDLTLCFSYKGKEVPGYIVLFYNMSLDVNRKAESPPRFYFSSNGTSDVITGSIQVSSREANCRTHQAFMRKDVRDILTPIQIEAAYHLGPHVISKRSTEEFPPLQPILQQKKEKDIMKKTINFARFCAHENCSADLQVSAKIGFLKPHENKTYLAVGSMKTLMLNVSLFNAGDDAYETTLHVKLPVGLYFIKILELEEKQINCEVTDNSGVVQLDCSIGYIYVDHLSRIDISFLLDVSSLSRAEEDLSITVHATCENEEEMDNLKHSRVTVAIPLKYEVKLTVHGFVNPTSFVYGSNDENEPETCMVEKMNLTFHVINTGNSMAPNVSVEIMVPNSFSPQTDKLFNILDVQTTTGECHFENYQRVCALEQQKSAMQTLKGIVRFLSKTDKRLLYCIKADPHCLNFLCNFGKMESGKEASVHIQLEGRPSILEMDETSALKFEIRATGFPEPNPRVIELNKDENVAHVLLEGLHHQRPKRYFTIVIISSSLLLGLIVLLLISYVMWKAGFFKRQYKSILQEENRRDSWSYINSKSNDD
# Beta-2 adrenergic receptor (Homo sapiens), sequence (P07550 whole entry, looked up): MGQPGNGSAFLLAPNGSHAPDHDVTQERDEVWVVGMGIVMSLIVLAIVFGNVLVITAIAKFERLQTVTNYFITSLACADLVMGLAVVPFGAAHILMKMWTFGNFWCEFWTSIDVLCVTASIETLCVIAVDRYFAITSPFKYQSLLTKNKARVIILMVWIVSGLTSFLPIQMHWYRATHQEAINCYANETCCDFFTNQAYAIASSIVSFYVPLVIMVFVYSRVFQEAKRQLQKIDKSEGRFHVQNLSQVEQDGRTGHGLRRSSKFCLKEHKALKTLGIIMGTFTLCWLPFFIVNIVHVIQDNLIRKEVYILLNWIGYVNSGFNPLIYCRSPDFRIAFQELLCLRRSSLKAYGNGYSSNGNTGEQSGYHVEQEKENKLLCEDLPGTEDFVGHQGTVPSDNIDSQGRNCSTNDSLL
SMILES,percent of DMSO control GFP [1],GFP response vs DMSO [2],percent response of DMSO control [3],GFP response vs DMSO [4],"GFP response, % of DMSO [5]",double positive events [6],vesicle binding response [6],inhibition [7],superoxide response (% of plate) [8],aptamer binding inhibition [9],response [10],inhibition [11],response [12],binding (% of control) [13],efflux inhibition (fraction of control) [14],inhibition [15],differentiation response [16]
Fc1ccc(-c2cc(-c3ccccc3)nc(-n3cccn3)n2)cc1,96.5% (inactive),106% (inactive),99.3% (inactive),97.2% (inactive),75.4% (inactive),57.7%,11.1% (inactive),6.85% (inactive),92% (inactive),4% (inactive),8.42% (inactive),34.7% (inactive),0.43% (inactive),102% (inactive),0.3 (inactive),2% (inactive),20.9% (inactive)
Cc1ccsc1/C=C/C1=NCCCN1C,106% (inactive),104% (inactive),112% (inactive),103% (inactive),118% (inactive),67.3%,168% (inactive),-34.6% (inactive),104% (inactive),1% (inactive),3.43% (inactive),-5.94% (inactive),1.52% (inactive),104% (inactive),-0.135 (inactive),1% (inactive),-3.11% (inactive)
CC(C)CC1c2[nH]c3ccccc3c2CCN1C(=O)CCC(=O)N(C)C (stereo not drawn),90.9% (inactive),117% (inactive),107% (inactive),79.2% (inactive),93.1% (inactive),80.7%,264% (inactive),3.55% (inactive),104% (inactive),4% (inactive),6.34% (inactive),-2.59% (inactive),-2.43% (inactive),104% (inactive),-0.31 (inactive),12% (inactive),-6.55% (inactive)
Cc1ccc(N(CC2=NCCN2)c2cccc(O)c2)cc1,107% (inactive) and 88.9% (inactive) and 106% (inactive),107% (inactive) and 126% (inactive) and 96.9% (inactive),112% (inactive) and 107% (inactive) and 114% (inactive),105% (inactive) and 80.3% (inactive) and 113% (inactive),105% (inactive) and 95.6% (inactive) and 106% (inactive),48.5% and 66.6% and 52.4%,164% (inactive) and 159% (inactive) and 183% (inactive),-12.4% (inactive) and 6.46% (inactive) and 1.62% (inactive),94.9% (inactive) and 91.2% (inactive) and 102% (inactive),-2% (inactive) and 0% (inactive) and -7% (inactive),-2.19% (inactive),-1.88% (inactive) and 0.96% (inactive) and -11.2% (inactive),1.2% (inactive) and -3.77% (inactive) and 0.74% (inactive),98.2% (inactive) and 102% (inactive) and 97.7% (inactive),-0.05 (inactive) and 0.23 (inactive) and -0.24 (inactive),9% (inactive) and 4% (inactive) and 7% (inactive),-34.1% (inactive) and 3.28% (inactive) and -18% (inactive)
CC1=C/C(=N\N=C2\NC(=O)C(CC(=O)Nc3ccccc3F)S2)CC(C)(C)C1 (stereo not drawn),94.2% (inactive),125% (inactive),86% (inactive),83.1% (inactive),95.2% (inactive),58%,104% (inactive),12.3% (inactive),96.1% (inactive),8% (inactive),-1.66% (inactive),-7.65% (inactive),1.96% (inactive),102% (inactive),-0.2 (inactive),11% (inactive),4.09% (inactive)
COc1ccc2oc(=O)c(C(=O)Nc3ccccc3-c3ccccc3)cc2c1,101% (inactive),104% (inactive),99% (inactive),97.1% (inactive),113% (inactive),64.5%,167% (inactive),2.29% (inactive),94.6% (inactive),4% (inactive),13.6% (inactive),85% (active),-7.05% (inactive),97.4% (inactive),0 (inactive),6% (inactive),-8.93% (inactive)
C[C@]12CC[C@@H]3c4ccc(O)cc4[C@@H](O)C[C@H]3[C@@H]1CC[C@@H]2O,103% (inactive),101% (inactive),108% (inactive),98% (inactive),104% (inactive),59.1%,53.4% (inactive),5.61% (inactive),106% (inactive),26% (inactive),-0.21% (inactive),-3.62% (inactive),-0.11% (inactive),102% (inactive),-0.29 (inactive),11% (inactive),-3.11% (inactive)
NC(=O)c1ncn([C@@H]2O[C@H](CO)[C@@H](O)[C@H]2O)c1O,101% (inactive),103% (inactive),96.7% (inactive),108% (inactive),98% (inactive),55.9%,164% (inactive),-16.8% (inactive),109% (inactive),1% (inactive),3.75% (inactive),-16.1% (inactive),-4.18% (inactive),98.7% (inactive),-0.21 (inactive),3% (inactive),-15.2% (inactive)
Cc1nc2ccccc2n1CC(=O)NC1CCCC1,101% (inactive),95.6% (inactive),109% (inactive),92.6% (inactive),105% (inactive),60.6%,118% (inactive),-2.43% (inactive),84.9% (inactive),-2% (inactive),7.07% (inactive),-5.83% (inactive),0.83% (inactive),105% (inactive),0.115 (inactive),-2% (inactive),-8.96% (inactive)
